PubChem BioAssay (NCI)
This is part of a sample that, as a whole, favours compounds with a hit. Of some 83,000 tested, about 20% had one in any assay.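 Percent growth is the endpoint: 0 to 100 indicates growth inhibition (40 means 60% inhibition), 0 means no net growth, and negative values indicate cell death.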 A number with no mark means an inactive call. Active and inactive are the calls of the source. Rule for the calls: active = growth percent below 10; inactive = the rest.

test system: HCT-15 colon; experiment: NCI-60 one-dose screen, 48 h (100 = growth as untreated, 0 = no growth, -100 = all killed); settings: 10 µM unless noted

| Structure (SMILES) | growth |
| --- | --- |
| Cc1nn(-c2ccccc2)c2nc(C)n(-c3ccc(Br)cc3)c(=O)c12 | 17.4% |
| CCOC(=O)C(CC)n1c(=O)c2cc(OC)c(OC)cc2c2cnc3[nH]ccc3c21 (stereo not drawn) | 75% |
| CC(C)c1c(C(=O)Nc2ccccc2)c(-c2ccccc2)c(-c2ccc(F)cc2)n1CC[C@@H]1CC=CC(=O)O1 | -42.7% (active) |
| CC(=O)N1CC(Nc2ccc(OC(F)(F)F)cc2)=CC1=O | 30.8% |
| Oc1ccccc1/C=N/Nc1ccc2ccccc2n1 | 25.2% |
| O=[N+]([O-])c1cccc(C2CC(c3ccccc3)=Nc3ccccc3S2)c1 (stereo not drawn) | 84.7% |
| CCCCCC(=O)N(CCCC)CCCC | 96.8% |
| CCCCCCCCCCCCCCCCNCCC[C@@H](C)[C@H]1CC[C@H]2[C@@H]3[C@H](OCCCN)C[C@@H]4C[C@H](OCCCN)CC[C@]4(C)[C@H]3C[C@H](OCCCN)[C@]12C | 7.08% (active) |
| COc1ccc(-c2cc(NC(=O)Nc3ccc(O)cc3)no2)cc1 | 49.5% |
| O=C(O)C(O)C(O)C(=O)O.[NH-]C1CCCCC1[NH-].[Pt+2] (stereo not drawn) | 103% |
| CCCNc1nc(SC)nc(-c2cccc(N)c2)c1C#N | 102% |
| CC(=O)OCC(=O)C1CCC=CC1OC(C)=O (stereo not drawn) | 103% |
| Nc1ccc(Nc2nccc(-c3ccc4ccccc4c3)n2)cc1 | 25% |
| O=S(=O)(Nc1ccc(Cl)cc1Cl)c1ccc(-c2cnc(C3CC3)o2)cc1 | 24.3% |
| O=C1/C(=C/c2ccc(Cl)cc2Cl)CN(S(=O)(=O)c2ccccc2)C/C1=C\c1ccc(Cl)cc1Cl | -14.7% (active) |
| COc1ccc(-c2nc(Nc3cc(C)[nH]n3)c3ccccc3n2)cc1 | 42.4% |
| COc1ccc(-c2csc(NC(=O)CN3CCN(c4cc5c(cc4F)c(=O)c(C(=O)O)cn5C4CC4)CC3)n2)cc1 | 14.6% |
| Cc1noc(C)c1-c1cc(O)cc(C(O)c2ccccc2)c1 (stereo not drawn) | 36.7% |
| COc1cc(OC)c(/C=C/S(=O)(=O)Cc2ccc(OC)c(N)n2)c(OC)c1 | 7.7% (active) |

| Structure (SMILES) | growth |
| --- | --- |
| Oc1ccc(Nc2nccc(-c3ccc4ccccc4c3)n2)cc1 | 16.9% |
| Cc1cc(Nc2nc(N3CCNCC3)nc3ccccc23)n[nH]1 | 70.5% |
| CCCCCN(CCCCC)CCC[C@@H](C)[C@H]1CC[C@H]2[C@@H]3[C@H](OCCCN)C[C@@H]4C[C@H](OCCCN)CC[C@]4(C)[C@H]3C[C@H](OCCCN)[C@]12C | 72.3% |
| C[C@@H]1CC[C@@H]2[C@@H]1[C@H](OC(=O)/C=C/c1ccccc1)[C@]1(c3ccccc3)C[C@@H](OC(=O)CO)[C@@]2(C)O1 | 97.7% |
| COc1ccc(C2CC(=O)Nc3c2c(C)nn3-c2nc3ccccc3[nH]2)cc1 (stereo not drawn) | 99.6% |
| O=C(/C=C/c1ccc(B(O)O)cc1)/C=C/c1ccc(B(O)O)cc1 | 8.01% (active) |
| CC[C@H](Nc1cc(C)nc(N)n1)c1nc2cccc(NCc3ccc(C(=O)NO)cc3)c2c(=O)n1-c1ccccc1 | 92.5% |
| Cc1ccc(S(=O)(=O)n2cc(-c3csc(-c4cn(C)c5ncccc45)n3)c3ccccc32)cc1 | 35.8% |
| CC/C=C\C[C@H](O)C/C=C1/C(=O)C=C[C@@H]1C/C=C\CCCC(N)=O | -36.8% (active) |
| Cc1cccc(NC(=O)c2sc3nc4c(cc3c2N)C(=O)CCC4)c1 | 28.9% |
| CC(=O)C1=C(O)C=C2Oc3c(C(=O)/C=C/c4ccccc4)c(O)c(C)c(O)c3[C@]2(C)C1=O | 25.3% |
| O=C1NC(=O)C(CC(=O)n2c(-c3ccccc3)nc3ccccc32)C(=O)N1 | 100% |
| Oc1cccc(Nc2nccc(-c3ccc4ccccc4c3)n2)c1 | 22.2% |
| COc1c(Cl)cc(Cl)cc1Cl | 116% |
| CC1(C)OCC2OC3(C(=O)O)OC(C)(C)OC3C2O1 (stereo not drawn) | 99.6% |
| O=C(NC(Cc1ccccc1)C(=O)CCl)OCc1ccccc1 (stereo not drawn) | 58.6% |
| O=C(N/N=C/c1ccc(O)cc1O)c1cccnc1 | 30.7% |
| O=c1c2cccc3c(NC4CCCCC4)ccc(c32)c2nc3ccccc3n12 | 74.8% |
| O=C1Nc2ccccc2/C1=C/C(=N/c1nnc(-c2ccccc2)s1)c1ccccc1 | 19.8% |
